Tests used:
Experiment in all cases: DAPPL (digital affinity profiling via proximity ligation, sequencing); 10 mM Tris-HCl pH 7.5, 50 mM NaCl, 1 mM DTT, 4% glycerol, room temperature, 30 min; GST-TFs on glutathione beads, 16-mer random dsDNA library, 0.1% formaldehyde crosslink after washing; high values mean tight binding
[1] = molecular target: T1, FLI1 (Homo sapiens, UniProt Q01543 1-452); conditions: protein: recombinant; tags: N-terminal GST; dsDNA, one strand shown
T1 sequence: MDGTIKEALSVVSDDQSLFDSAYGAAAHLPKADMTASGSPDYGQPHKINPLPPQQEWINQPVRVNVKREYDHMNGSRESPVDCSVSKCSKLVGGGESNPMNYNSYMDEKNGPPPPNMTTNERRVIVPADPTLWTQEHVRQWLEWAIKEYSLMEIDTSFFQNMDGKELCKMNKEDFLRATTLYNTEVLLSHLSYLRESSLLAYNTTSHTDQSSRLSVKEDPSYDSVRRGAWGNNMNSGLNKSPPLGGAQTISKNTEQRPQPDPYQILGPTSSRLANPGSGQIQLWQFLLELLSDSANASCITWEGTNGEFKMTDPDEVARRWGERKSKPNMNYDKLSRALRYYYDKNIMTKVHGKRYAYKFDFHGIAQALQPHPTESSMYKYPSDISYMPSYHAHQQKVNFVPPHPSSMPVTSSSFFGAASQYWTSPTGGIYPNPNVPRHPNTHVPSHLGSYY
Method in brief: (§1)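 Each value of binding signal is a hexamer's read frequency for a factor divided by the same hexamer's frequency in the tag-only sample. Barcoded, bead-captured GST fusions of human transcription factors made in yeast were pooled with that sample and incubated with 200 nmole of a random double-stranded 16-mer DNA library in Tris/NaCl/DTT/glycerol buffer at room temperature for 30 min. Washing, 0.1% formaldehyde crosslinking, proximity ligation, PCR and Illumina NextSeq500 sequencing followed.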

[2] = molecular target: T2, ELK1 (Homo sapiens, UniProt P19419 1-428); conditions: protein: recombinant; tags: N-terminal GST; dsDNA, one strand shown
T2 sequence: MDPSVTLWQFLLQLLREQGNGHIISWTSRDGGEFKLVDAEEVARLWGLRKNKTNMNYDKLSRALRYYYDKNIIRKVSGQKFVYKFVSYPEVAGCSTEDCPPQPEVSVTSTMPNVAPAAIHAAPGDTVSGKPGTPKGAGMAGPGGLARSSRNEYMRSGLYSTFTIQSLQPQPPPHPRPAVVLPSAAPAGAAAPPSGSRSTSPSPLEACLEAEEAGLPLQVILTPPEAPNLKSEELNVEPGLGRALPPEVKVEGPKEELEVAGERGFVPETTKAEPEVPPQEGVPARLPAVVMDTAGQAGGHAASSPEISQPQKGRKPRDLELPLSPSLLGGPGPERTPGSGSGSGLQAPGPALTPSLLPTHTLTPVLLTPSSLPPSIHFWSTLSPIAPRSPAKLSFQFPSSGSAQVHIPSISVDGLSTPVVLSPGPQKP
Method in brief: as §1

[3] = molecular target: T3, GABPA (Homo sapiens, UniProt Q06546 1-454); conditions: protein: recombinant; tags: N-terminal GST; dsDNA, one strand shown
T3 sequence: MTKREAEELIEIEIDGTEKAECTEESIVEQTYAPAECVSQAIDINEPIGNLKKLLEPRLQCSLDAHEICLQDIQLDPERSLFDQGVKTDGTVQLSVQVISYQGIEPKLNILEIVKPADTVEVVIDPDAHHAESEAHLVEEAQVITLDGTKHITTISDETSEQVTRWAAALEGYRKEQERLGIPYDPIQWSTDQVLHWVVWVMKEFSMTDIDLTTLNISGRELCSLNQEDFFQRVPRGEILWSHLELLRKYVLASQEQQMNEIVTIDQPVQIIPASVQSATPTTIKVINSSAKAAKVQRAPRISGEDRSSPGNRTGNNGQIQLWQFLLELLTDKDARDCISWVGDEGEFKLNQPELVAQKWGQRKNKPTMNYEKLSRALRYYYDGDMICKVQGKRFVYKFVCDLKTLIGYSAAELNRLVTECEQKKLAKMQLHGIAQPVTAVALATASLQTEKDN
Method in brief: as §1

[4] = molecular target: T4, ERG (Homo sapiens, UniProt P11308 1-479); conditions: protein: recombinant; tags: N-terminal GST; dsDNA, one strand shown
T4 sequence: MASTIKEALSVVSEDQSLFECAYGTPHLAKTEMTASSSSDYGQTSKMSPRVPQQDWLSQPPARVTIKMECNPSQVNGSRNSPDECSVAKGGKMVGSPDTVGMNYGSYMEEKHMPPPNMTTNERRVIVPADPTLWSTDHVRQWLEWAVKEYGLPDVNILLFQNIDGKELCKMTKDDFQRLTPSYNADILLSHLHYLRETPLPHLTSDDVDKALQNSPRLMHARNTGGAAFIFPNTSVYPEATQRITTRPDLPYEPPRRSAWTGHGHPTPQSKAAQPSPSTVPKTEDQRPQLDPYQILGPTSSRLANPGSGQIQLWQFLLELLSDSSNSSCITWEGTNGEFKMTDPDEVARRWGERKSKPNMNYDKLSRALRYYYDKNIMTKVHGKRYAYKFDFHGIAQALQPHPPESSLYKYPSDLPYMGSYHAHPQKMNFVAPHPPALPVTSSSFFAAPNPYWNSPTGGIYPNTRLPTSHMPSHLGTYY
Method in brief: as §1

[5] = molecular target: ELF1 (Homo sapiens, UniProt P32519 1-619); conditions: protein: recombinant; tags: N-terminal GST; dsDNA, one strand shown
Method in brief: as §1

[6] = molecular target: T5, EHF (Homo sapiens, UniProt Q9NZC4 1-300); conditions: protein: recombinant; tags: N-terminal GST; dsDNA, one strand shown
T5 sequence: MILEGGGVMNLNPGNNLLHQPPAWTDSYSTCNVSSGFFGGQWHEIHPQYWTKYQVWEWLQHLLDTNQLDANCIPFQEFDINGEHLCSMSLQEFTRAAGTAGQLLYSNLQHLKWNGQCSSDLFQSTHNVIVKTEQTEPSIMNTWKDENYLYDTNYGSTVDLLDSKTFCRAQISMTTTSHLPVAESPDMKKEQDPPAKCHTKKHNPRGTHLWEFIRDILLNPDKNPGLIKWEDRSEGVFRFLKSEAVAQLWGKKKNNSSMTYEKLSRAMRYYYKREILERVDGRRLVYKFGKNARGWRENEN
Method in brief: as §1

[7] = molecular target: SPI1 (Homo sapiens, UniProt P17947 1-270); conditions: protein: recombinant; tags: N-terminal GST; dsDNA, one strand shown
Method in brief: as §1

[8] = molecular target: SPIB (Homo sapiens, UniProt Q01892 1-262); conditions: protein: recombinant; tags: N-terminal GST; dsDNA, one strand shown
Method in brief: as §1

[9] = molecular target: T6, ELK3 (Homo sapiens, UniProt P41970 1-407); conditions: protein: recombinant; tags: N-terminal GST; dsDNA, one strand shown
T6 sequence: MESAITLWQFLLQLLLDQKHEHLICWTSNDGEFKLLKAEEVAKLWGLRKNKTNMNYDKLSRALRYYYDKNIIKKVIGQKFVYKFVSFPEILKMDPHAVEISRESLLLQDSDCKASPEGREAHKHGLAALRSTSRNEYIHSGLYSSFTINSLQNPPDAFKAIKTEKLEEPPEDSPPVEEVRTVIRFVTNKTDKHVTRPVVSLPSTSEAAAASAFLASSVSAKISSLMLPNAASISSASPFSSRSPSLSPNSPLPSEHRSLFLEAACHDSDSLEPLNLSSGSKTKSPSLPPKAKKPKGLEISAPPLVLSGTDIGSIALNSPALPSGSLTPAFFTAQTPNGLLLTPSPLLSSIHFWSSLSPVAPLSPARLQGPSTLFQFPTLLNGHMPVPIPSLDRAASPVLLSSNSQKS
Method in brief: as §1

[10] = molecular target: T7, FEV (Homo sapiens, UniProt Q99581 1-238); conditions: protein: recombinant; tags: N-terminal GST; dsDNA, one strand shown
T7 sequence: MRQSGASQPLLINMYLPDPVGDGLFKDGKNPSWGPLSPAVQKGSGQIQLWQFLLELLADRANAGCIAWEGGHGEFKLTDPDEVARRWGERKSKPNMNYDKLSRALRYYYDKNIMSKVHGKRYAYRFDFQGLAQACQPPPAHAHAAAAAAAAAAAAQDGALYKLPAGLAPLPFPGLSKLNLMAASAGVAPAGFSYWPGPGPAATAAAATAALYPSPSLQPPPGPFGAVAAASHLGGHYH
Method in brief: as §1

[11] = molecular target: ETV5 (Homo sapiens, UniProt P41161 1-510); conditions: protein: recombinant; tags: N-terminal GST; dsDNA, one strand shown
Method in brief: as §1

[12] = molecular target: HSF1 (Homo sapiens, UniProt Q00613 1-529); conditions: protein: recombinant; tags: N-terminal GST; chain copies: 3; dsDNA, one strand shown
Method in brief: as §1

[13] = molecular target: T8, SPIC (Homo sapiens, UniProt Q8N5J4 1-248); conditions: protein: recombinant; tags: N-terminal GST; dsDNA, one strand shown
T8 sequence: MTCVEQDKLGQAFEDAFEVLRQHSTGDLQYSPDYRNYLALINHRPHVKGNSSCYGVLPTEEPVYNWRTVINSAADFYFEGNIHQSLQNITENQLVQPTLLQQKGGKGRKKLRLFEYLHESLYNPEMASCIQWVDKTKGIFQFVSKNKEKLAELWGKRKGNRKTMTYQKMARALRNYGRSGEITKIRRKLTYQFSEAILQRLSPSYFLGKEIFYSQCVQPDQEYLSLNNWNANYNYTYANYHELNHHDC
Method in brief: as §1

[14] = molecular target: ELF4 (Homo sapiens, UniProt Q99607 1-663); conditions: protein: recombinant; tags: N-terminal GST; dsDNA, one strand shown
Method in brief: as §1

[15] = molecular target: T9, ELK4 (Homo sapiens, UniProt P28324-2 1-405); conditions: protein: recombinant; tags: N-terminal GST; dsDNA, one strand shown
T9 sequence: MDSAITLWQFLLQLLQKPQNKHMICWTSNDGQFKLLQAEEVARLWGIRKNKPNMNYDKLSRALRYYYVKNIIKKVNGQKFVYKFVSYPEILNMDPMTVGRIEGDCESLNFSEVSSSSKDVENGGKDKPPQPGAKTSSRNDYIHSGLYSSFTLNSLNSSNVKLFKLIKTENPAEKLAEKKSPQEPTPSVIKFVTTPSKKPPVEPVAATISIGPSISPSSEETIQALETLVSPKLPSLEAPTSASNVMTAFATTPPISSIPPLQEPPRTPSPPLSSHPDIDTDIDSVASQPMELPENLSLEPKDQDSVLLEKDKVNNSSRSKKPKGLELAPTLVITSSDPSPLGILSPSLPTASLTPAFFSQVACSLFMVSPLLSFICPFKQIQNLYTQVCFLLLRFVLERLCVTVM
Method in brief: as §1

[16] = molecular target: T10, ETV2 (Homo sapiens, UniProt O00321 1-342); conditions: protein: recombinant; tags: N-terminal GST; dsDNA, one strand shown
T10 sequence: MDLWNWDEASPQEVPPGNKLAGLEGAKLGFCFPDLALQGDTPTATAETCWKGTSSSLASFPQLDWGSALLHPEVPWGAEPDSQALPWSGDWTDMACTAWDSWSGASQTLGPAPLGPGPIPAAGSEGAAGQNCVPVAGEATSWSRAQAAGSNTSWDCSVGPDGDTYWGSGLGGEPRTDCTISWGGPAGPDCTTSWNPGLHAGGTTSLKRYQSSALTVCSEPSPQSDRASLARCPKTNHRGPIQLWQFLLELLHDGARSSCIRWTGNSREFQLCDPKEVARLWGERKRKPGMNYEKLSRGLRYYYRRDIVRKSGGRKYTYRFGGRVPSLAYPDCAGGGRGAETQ
Method in brief: as §1

[17] = molecular target: T11, ELF3 (Homo sapiens, UniProt P78545 1-371); conditions: protein: recombinant; tags: N-terminal GST; dsDNA, one strand shown
T11 sequence: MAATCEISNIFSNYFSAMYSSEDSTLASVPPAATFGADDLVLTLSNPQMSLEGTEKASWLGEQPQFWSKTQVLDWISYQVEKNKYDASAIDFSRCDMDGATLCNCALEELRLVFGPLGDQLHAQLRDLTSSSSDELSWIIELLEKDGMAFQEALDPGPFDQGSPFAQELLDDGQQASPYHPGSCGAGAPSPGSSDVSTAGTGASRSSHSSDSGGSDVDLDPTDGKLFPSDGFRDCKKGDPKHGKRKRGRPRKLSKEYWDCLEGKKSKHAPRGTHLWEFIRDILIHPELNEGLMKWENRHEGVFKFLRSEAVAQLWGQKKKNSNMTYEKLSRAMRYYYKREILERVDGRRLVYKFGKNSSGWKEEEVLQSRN
Method in brief: as §1

[18] = molecular target: CRX (Homo sapiens, UniProt O43186 1-299); conditions: protein: recombinant; tags: N-terminal GST; dsDNA, one strand shown
Method in brief: as §1

[19] = molecular target: ETV1 (Homo sapiens, UniProt P50549 1-477); conditions: protein: recombinant; tags: N-terminal GST; dsDNA, one strand shown
Method in brief: as §1

Sequence of HSF1 (Q00613 whole entry): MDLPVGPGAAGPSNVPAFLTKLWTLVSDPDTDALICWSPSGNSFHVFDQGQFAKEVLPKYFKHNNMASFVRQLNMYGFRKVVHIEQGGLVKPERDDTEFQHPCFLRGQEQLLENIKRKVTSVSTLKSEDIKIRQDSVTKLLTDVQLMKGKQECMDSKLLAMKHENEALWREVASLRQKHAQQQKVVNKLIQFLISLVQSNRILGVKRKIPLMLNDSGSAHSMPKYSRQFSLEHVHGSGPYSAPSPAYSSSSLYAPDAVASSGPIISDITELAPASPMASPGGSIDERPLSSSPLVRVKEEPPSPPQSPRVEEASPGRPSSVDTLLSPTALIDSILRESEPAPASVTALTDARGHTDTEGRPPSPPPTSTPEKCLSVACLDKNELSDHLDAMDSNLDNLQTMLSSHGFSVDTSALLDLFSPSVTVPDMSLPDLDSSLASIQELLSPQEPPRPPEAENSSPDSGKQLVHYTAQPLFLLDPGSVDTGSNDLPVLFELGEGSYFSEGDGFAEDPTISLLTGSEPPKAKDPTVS
Sequence of ETV5 (P41161 whole entry): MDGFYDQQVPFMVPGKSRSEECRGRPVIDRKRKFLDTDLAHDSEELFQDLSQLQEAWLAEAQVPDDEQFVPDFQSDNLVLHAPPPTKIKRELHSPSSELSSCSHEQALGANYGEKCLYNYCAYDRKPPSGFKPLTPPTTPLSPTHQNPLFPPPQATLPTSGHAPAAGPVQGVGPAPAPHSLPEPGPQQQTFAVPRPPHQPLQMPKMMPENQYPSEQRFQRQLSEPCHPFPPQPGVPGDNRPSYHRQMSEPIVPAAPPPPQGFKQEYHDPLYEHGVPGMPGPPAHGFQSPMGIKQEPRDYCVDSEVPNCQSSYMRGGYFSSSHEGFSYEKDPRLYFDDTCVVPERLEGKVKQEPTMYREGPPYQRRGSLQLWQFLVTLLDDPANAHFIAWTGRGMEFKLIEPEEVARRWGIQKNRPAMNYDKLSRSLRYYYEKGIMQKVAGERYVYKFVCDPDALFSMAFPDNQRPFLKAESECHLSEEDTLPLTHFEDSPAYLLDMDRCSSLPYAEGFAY
Sequence of ELF1 (P32519 whole entry): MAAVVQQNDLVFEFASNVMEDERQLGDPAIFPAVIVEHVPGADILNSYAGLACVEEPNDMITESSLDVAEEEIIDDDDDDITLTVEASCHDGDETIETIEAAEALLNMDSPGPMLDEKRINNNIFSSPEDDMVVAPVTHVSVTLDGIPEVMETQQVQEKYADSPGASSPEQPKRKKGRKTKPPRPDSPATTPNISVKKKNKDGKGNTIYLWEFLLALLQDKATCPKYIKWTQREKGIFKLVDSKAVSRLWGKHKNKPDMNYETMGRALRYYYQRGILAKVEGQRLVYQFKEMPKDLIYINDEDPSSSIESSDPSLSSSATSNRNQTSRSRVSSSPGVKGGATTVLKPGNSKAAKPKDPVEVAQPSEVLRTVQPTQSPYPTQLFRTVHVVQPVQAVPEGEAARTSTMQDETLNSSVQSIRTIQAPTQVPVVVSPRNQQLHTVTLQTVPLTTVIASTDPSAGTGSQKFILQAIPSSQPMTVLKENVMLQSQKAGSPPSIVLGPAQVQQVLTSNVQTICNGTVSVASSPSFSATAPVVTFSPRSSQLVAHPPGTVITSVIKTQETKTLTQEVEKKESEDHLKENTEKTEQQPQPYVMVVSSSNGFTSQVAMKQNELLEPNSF
Sequence of ETV1 (P50549 whole entry): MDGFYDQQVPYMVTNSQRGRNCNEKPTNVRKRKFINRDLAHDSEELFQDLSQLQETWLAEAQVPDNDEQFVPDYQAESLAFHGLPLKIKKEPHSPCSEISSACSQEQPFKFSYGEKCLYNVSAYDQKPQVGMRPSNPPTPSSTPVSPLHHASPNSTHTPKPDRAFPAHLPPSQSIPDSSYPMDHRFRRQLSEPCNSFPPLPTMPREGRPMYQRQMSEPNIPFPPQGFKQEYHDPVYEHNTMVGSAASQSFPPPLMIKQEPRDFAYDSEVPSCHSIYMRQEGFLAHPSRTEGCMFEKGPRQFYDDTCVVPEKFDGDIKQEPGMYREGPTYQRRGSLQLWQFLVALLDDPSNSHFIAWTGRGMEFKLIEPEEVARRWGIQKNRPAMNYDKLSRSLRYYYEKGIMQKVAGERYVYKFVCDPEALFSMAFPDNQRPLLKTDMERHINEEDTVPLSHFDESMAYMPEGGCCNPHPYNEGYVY
Sequence of SPIB (Q01892 whole entry): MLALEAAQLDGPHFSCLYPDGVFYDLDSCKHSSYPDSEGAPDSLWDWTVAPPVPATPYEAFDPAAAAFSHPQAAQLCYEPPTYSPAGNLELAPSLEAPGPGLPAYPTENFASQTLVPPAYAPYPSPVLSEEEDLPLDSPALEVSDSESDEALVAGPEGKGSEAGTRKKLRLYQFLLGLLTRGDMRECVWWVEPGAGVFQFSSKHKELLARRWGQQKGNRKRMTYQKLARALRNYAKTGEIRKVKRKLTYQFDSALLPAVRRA
Sequence of ELF4 (Q99607 whole entry): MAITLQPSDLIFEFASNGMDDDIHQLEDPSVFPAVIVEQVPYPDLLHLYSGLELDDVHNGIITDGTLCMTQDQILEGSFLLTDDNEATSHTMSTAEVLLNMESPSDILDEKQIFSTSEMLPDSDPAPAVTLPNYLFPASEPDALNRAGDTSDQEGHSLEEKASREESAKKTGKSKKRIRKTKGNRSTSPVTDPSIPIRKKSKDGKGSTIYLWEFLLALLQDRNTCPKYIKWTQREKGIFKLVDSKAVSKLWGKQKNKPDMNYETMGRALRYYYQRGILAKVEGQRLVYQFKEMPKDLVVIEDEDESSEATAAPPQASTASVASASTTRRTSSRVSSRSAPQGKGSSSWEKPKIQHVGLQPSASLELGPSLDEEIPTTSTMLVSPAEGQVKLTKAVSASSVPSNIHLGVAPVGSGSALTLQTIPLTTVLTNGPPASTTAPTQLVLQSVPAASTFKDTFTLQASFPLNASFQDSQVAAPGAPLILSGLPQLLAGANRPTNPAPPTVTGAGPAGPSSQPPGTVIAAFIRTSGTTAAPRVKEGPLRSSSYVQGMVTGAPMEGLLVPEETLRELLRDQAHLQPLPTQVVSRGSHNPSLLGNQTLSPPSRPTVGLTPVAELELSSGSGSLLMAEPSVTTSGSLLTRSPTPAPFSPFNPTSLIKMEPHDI
Sequence of CRX (O43186 whole entry): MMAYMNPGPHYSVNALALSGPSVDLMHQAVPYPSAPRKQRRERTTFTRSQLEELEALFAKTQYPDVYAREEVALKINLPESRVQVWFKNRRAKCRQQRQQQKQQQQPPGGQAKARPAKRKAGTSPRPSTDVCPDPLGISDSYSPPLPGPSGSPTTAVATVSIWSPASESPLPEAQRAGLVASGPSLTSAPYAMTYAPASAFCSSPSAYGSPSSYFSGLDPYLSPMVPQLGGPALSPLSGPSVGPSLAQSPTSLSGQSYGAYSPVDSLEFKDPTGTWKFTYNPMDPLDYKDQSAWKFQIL

CGACCT
binding signal [1]: 1.44 fold enrichment (6-mer frequency, TF over GST control)
binding signal [2]: 1.44 fold enrichment (6-mer frequency, TF over GST control)
binding signal [3]: 1.54 fold enrichment (6-mer frequency, TF over GST control)
binding signal [4]: 1.46 fold enrichment (6-mer frequency, TF over GST control)
binding signal [5]: 1.6 fold enrichment (6-mer frequency, TF over GST control)
binding signal [6]: 1.39 fold enrichment (6-mer frequency, TF over GST control)
binding signal [7]: 1.4 fold enrichment (6-mer frequency, TF over GST control)
binding signal [8]: 1.63 fold enrichment (6-mer frequency, TF over GST control)
binding signal [9]: 1.7 fold enrichment (6-mer frequency, TF over GST control)
binding signal [10]: 1.59 fold enrichment (6-mer frequency, TF over GST control)
binding signal [11]: 1.61 fold enrichment (6-mer frequency, TF over GST control)
binding signal [12]: 1.35 fold enrichment (6-mer frequency, TF over GST control)
binding signal [13]: 1.41 fold enrichment (6-mer frequency, TF over GST control)
binding signal [14]: 1.61 fold enrichment (6-mer frequency, TF over GST control)
binding signal [15]: 1.56 fold enrichment (6-mer frequency, TF over GST control)
binding signal [16]: 1.73 fold enrichment (6-mer frequency, TF over GST control)
binding signal [17]: 1.45 fold enrichment (6-mer frequency, TF over GST control)
binding signal [18]: 1.21 fold enrichment (6-mer frequency, TF over GST control)
binding signal [19]: 1.55 fold enrichment (6-mer frequency, TF over GST control)

Source: article PMC7862700, “An all-to-all approach to the identification of sequence-specific readers for epigenetic DNA modifications on cytosine”
